Measurements from PubChem BioAssay AID2284216 (EPA ToxCast).
Activity calls are given as the source filed them. How the source made its calls: active means hit-call score of the fitted dose curve at least 0.9, where 1 is the maximum; inactive means score below 0.9.

Target: rat Peripheral Benzodiazepine Receptor (PBR), Tspo (gene 24230) (UniProt P16257)
Assay: ERF_TW_TR_rTSPO: Eurofins (ERF) Radioligand Binding Assay for rat Peripheral Benzodiazepine Receptor (PBR) Antagonism
Procedure: ERF_TW_TR_rTSPO is a biochemical, single-readout assay that uses extracted gene-proteins in a cell-free assay. Measurements were taken 0.25 hour after chemical dosing in a 96-well plate. See PBR Rat Binding (Antagonist Radioligand) Assay, Panlabs.ERF_TW_TR_rTSPO is an assay component calculated from the ERF_TW_TR_rTSPO assay. It is designed to measure radioligand binding using a type of binding reporter as detected by scintillation counting with radiometry technology.Data from the assay component ERF_TW_TR_rTSPO was analyzed at the assay endpoint, ERF_TW_TR_rTSPO, in the positive analysis fitting direction relative to DMSO as the negative control and baseline of activity. Using a type of binding reporter, loss-of-signal activity can be used to understand changes in transporter binding as they relate to gene TSPO. To generalize the intended target to other relatable targets, this assay endpoint is annotated to the transporter intended target family, where the subfamily is cholesterol transporter.
Cells are incubated for 15 minutes at room temprature with [3H]PK 11195 (0.2 nM) as lingand.Test Sample Requirements: Minimum for 1) Screen: 60 ul of 10 mM stock -OR- 1 mg (pre-weighed) for 10uM final testing. . 2) Dose Response: 90 ul of 10 mM stock -OR- 1 mg (pre-weighed) for a top concentration at 10uM. .

rat Peripheral Benzodiazepine Receptor (PBR), Tspo (gene 24230), sequence (P16257 whole entry, looked up): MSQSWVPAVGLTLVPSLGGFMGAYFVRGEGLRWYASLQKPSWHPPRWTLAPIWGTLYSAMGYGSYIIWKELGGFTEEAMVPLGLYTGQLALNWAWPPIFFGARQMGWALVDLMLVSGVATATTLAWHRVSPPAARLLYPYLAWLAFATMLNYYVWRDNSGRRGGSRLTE

Row | SMILES | AC50
1 | COc1cc(CCC(=O)CC(=O)CCc2ccc(O)c(OC)c2)ccc1O | 2550 nM (active)
2 | O=C(/C=C/c1ccc(O)cc1)CC(=O)/C=C/c1ccc(O)cc1 | 161 nM (active)
